# High-throughput results as filed in PubChem BioAssay.
# FBW7 act – human FBW7 E3 ligase activation, primary screen. 650,000 compounds, 0.13% hits. normalized activity (activation), % at 26.1 µM. AID 1259310. AlphaScreen FBW7–phospho-cyclin E peptide binding, activator screen; in the data active means normalized activity above about 1.9%;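 further: purified mutant Fbw7 with reduced substrate affinity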
# MITF inh – blocks human microphthalmia-associated transcription factor. O75030. AlphaScreen MITF homodimerization, bead proximity signal. inhibition, % at 2.6 µM. 650,000 compounds, 0.91% hits. AID 1259374; in the data active means inhibition above about 50%;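 further: 0% = vehicle wells with protein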
# Target sequence (O75030 whole entry, looked up): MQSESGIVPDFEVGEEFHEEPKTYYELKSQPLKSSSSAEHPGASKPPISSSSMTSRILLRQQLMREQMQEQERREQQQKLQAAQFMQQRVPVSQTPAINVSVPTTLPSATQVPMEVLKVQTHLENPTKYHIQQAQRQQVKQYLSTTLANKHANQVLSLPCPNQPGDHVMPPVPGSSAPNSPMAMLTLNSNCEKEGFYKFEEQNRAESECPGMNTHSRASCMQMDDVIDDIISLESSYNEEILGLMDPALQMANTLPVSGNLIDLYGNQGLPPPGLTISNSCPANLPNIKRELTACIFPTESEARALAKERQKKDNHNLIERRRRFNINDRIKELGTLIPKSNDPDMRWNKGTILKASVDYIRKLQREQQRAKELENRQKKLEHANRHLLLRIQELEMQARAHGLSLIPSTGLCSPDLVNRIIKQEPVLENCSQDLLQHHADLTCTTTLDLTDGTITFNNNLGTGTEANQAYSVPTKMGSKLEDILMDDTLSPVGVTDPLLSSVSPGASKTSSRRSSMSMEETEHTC
# GPR151 ag – activators of human GPR151 | Q8TDV0 | PathHunter beta-arrestin GPR151 cells, luminescence | activation, % at 11.2 µM | 650,000 compounds, 1% hits | AID 1508602; in the data active means activation above about 4.9%;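 further: 0% = median of compound wells and 100% = cells with positive control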
# TEAD-YAP inh – TEAD-YAP interaction inhibition; HEK-TIYL cells, TEAD-Gal4/YAP UAS-luciferase luminescence; inhibition, % at 9.12 µM; 640,000 compounds, 1.4% hits; AID 1259422; in the data active means inhibition above about 32%;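 further: 0% = median of test compound wells and 100% = reference inhibitor wells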
# * hit, by the source's call; . = not tested or not shown. An excerpt weighted towards active compounds, which were near 3.4% of everything screened.
SMILES,FBW7 act,MITF inh,GPR151 ag,TEAD-YAP inh
Nc1ncnc(N/N=C/c2ccccc2OC(F)F)c1[N+](=O)[O-],-0.6,8.0,-7.8,47.7*
Cc1ccc(C(C)C)c(OCCN=Cc2c(O)n(C)c(=O)n(C)c2=O)c1,-0.1,0.9,-0.6,33.4*
CCCCC(=O)NC(c1ccccc1OC)c1ccc2cccnc2c1O (configuration not stated),-1.8,23.8,1.0,72.7*
CCC(C)Sc1nnc(CNC(=O)c2ccc(OC)cc2)n1CC (configuration not stated),0.0,0.8,2.8,-6.4
c1ccc(N=C2NN=C(c3ccccc3)CS2)cc1,0.0,-6.8,0.9,-35.9
COc1ccc(C(=O)N2CCN(Cc3ccc4c(c3)OCO4)CC2)cc1[N+](=O)[O-],0.9,20.1,-1.5,45.3*
Cc1cc(C)cc(N(CCC#N)C(=O)CSc2nnc3nc(C)cc(C)n23)c1,-0.2,-9.3,0.3,-7.7
CCOC(=O)CSC1=C(C#N)C(c2ccc(OC)cc2)CC(=O)N1 (configuration not stated),-0.1,-1.7,-0.9,-3.5
CC1(Cc2ccc(C(F)(F)F)o2)C(=O)Nc2ccc(-c3cccnc3)cc21 (configuration not stated),0.6,2.1,0.8,40.3*
CCOC(=O)CCCCC(=O)c1[nH]c(=O)[nH]c1CNc1ccc(Br)cc1,0.9,27.4,-1.7,2.6
CCC1=NN(C(=O)c2ccccc2O)C(O)(c2ccccc2)C1 (configuration not stated),-0.4,1.4,-0.8,45.8*
Fc1ccccc1-c1cnn2c(NCCc3ccccn3)ccnc12,-0.4,-13.7,-2.6,72.5*
O=C(NCCOc1cccc2cccnc12)c1ccc(F)c(F)c1,0.1,5.8,1.7,-3.4
FC(F)(F)c1ccc(Nc2nc(NC3CC3)c3ncn(-c4ccccc4)c3n2)cc1,-0.1,15.6,-0.4,-8.0
COc1ccc(O[C@H]2C=C[C@@H](c3ccccc3)O[C@@H]2COC(=O)CC/C(C)=N/O[C@@H](C)CN2CCCCc3nc(C)c(C)cc32)cc1,-0.1,1.8,0.9,.
CCCN(CCC)C1=CC(=O)C(C)=CC1=O,-0.2,65.3*,-2.0,2.2
CC(C)(C)P(=NC(=S)NNCCO)(N1CCCCCC1)N1CCCCCC1,-0.2,-6.4,2.0,78.3*
CCOc1ccc2nc(NC(=O)C(C)(C)CC)sc2c1,-0.2,-8.2,0.1,40.8*
O=C(O)Cc1ccc(N2C(=O)/C(=C\c3ccco3)SC2=S)cc1,-0.9,75.8*,-1.6,6.2
CN(CCc1ccccn1)C1CCc2c(sc3ncn(C4CCCC4)c(=O)c23)C1 (configuration not stated),-0.2,-5.5,-0.4,10.4
OC(CNCc1ccc2c(c1)OCO2)COC(c1ccccc1)c1ccccc1 (configuration not stated),-0.4,5.5,0.7,-1.2
CC(=O)Nc1ccccc1OCC(=O)c1cc(C)n(CCc2ccc(F)cc2)c1C,0.0,14.3,2.1,60.6*
COc1ccc(NC(=O)c2noc3c2CCc2ccccc2-3)cc1OC,-0.1,0.5,0.8,8.2
CCc1ccccc1NC(=O)CSc1nc2c(sc(=S)n2-c2cc(C)ccc2F)c(=O)n1-c1ccc(C)cc1,0.0,6.1,-0.6,7.9
COC(=O)c1cc(C(=O)OC)cc(N2C(=O)CSC2c2ccc(Cl)cc2Cl)c1 (configuration not stated),-0.2,9.4,0.0,0.8
SMILES,FBW7 act,MITF inh,GPR151 ag,TEAD-YAP inh
CCC(=O)NC(c1ccc(OC)c(OC)c1)c1cc([N+](=O)[O-])c2cccnc2c1O (configuration not stated),-0.8,67.9*,0.5,2.2
CCOc1cccc(/C=C2\C(=O)NC(=O)N(c3cccc([N+](=O)[O-])c3)C2=O)c1,-0.1,-2.5,-0.7,3.4
CCCSc1nnc(-c2ccc(OC)cc2)o1,1.4,8.8,-3.0,44.7*
Fc1ccc(-c2cnc3ccc(NCc4ccccn4)nn23)cc1,-0.7,-6.2,-0.4,51.5*
CCOC(=O)Cc1csc(N/N=C\c2ccc(C(F)(F)F)cc2)n1,0.3,14.3,-1.3,61.1*
COc1ccc(OC)c(/C=C/c2[nH]c(=O)[nH]c(=O)c2[N+](=O)[O-])c1,-0.3,2.9,2.3,-0.6
C=C1c2ccc(C)cc2NC(=O)N1CC,0.2,-16.8,-0.2,6.8
CCOc1ccccc1NC(=O)C(C)N(c1ccc(Cl)cc1)S(C)(=O)=O (configuration not stated),-0.3,2.6,-0.6,6.3
Cc1cc(-c2[nH]nc3c2C(c2ccccc2[N+](=O)[O-])C(C#N)=C(N)O3)c(C)s1 (configuration not stated),-0.6,18.7,0.3,2.8
CC1Cc2ccccc2N1C(=O)CSc1nnc(CSc2ncccn2)n1C (configuration not stated),0.0,-7.6,-0.1,8.7
Cc1ccc(-n2cc(-c3ccccc3)c3c(NC(C)C)ncnc32)cc1,-0.1,-1.0,-0.8,-6.9
Cc1cc(C)cc(CN2CCN(c3ccc4c(c3)OCO4)C2=O)c1,-0.1,13.4,-0.8,-10.4
NC(=O)c1ccc(N=Cc2cc(Br)ccc2O)cc1,-0.1,-5.5,2.3,-3.0
O=C(Cn1nnc(-c2ccccc2)n1)OCc1ccc(Br)cc1,-0.3,2.8,0.7,6.5
Cc1cc2nnc(SCC(=O)NCc3ccc(F)cc3)n2c(N)n1,-0.2,-3.5,0.3,-2.4
O=C([C@H](O)CSc1ccc(Br)cc1)N1CCC(Nc2ccc3[nH]ncc3c2)CC1,-0.3,14.1,-0.6,11.2
COCCOC(=O)c1[nH]c2c(c1C)C(=O)CC(c1ccc(OC)c(OC)c1)C2 (configuration not stated),0.0,8.2,0.0,26.8
CN1CCN(NC(=O)Nc2cccc3ccccc23)CC1,0.1,12.3,-0.2,2.2
Cc1cc(C)cc(Nc2nc(-c3ccccc3Cl)nc3ccccc23)c1,0.0,-7.7,-0.3,6.8
c1cnc2ccc(Nc3nc4ncnc(Nc5ccc(N6CCOCC6)cc5)c4[nH]3)cc2c1,3.9*,5.2,-1.8,36.1*
Cc1ccc(S(=O)(=O)N(C)c2ccc(C(=O)N3C(C)CCCC3C)cc2)cc1 (configuration not stated),0.6,10.5,4.7,48.4*
COc1ccc(CCNC(=O)c2cccc(Nc3cnccn3)n2)cc1,0.1,-11.9,0.0,3.4
CCC(C)(C)n1nnnc1CN1CCC(c2nc3ccc(C)cc3[nH]2)CC1,0.1,37.3,-0.7,-5.6
FC(F)(F)c1cccc(CNc2nc(Nc3ccc(-n4ccnc4)cc3)nc3c2ncn3-c2ccsc2)c1,-0.1,0.8,1.7,5.6
CC(=O)Oc1ccc(C(=O)O/N=C(\N)c2ccccn2)cc1,0.0,-6.8,-7.6,50.3*
SMILES,FBW7 act,MITF inh,GPR151 ag,TEAD-YAP inh
Cn1c(Cc2ccccc2)nnc1SCC(=O)Nc1cccc(Br)c1,-0.1,5.5,-0.5,-10.3
CCCCOc1ccc(S(=O)(=O)n2cnc3cc(C)c(C)cc32)cc1,-0.2,-4.5,-0.5,47.8*
O=C(NCc1cccs1)Nc1ccccc1,0.1,-3.9,0.2,-13.6
COc1ccc(CCNc2cc(N3CCN(C(C)=O)CC3)ccc2[N+](=O)[O-])cc1OC,0.0,-10.5,0.8,45.6*
c1ccc(CNc2nc(Nc3ccc(-n4ccnc4)cc3)nc3c2ncn3-c2ccsc2)cc1,-0.1,8.9,4.8,1.5
COC(=O)C1=C(OC)C(=O)OC12C=CC(=O)C=C2,0.2,17.9,-1.0,79.8*
COC(=O)c1ccc(Cl)c(NS(=O)(=O)c2ccc(C)cc2)c1,0.7,12.4,-1.7,56.8*
O=C1CC(Cc2ccc(Cl)cc2)C(=O)N1c1ccccc1I (configuration not stated),-0.1,4.5,-0.3,2.0
